The source of these data is PubChem BioAssay.

Experiment [1] can be described thus: inhibitors of TNFa-induced NFkB p65 translocation, primary screen, imaging, HUVEC, MLSMR starter and 10KST1 sets (AID 438;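 active means inhibition above 20% together with a positive visual image hit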;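 further: compound added about 3h40 before a 20 min TNFalpha stimulation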;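 on inhibition: signal is the nuclear over cytoplasmic p65 intensity ratio per well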). The conditions noted are these: HUVEC TNFa-induced p65 nuclear translocation; cell count: measured here: nuclei count (cytotoxicity indicator), at 2.08 µM; inhibition: at 2 µM, stronger effect = higher value, 0% TNFa-plus-vehicle, 100% no-TNFa wells.

Experiment [2] is described as follows: inhibitors of mutant huntingtin aggregation, primary screen, imaging, exon1htt(103Q)mCFP cells, high-content imaging (AID 483;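 active means visual image review flags a hit and inhibition of aggregation exceeds 20%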;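 further: compound exposure lasted 3 days before fixation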;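 on nuclei count: percent of the per-plate median nuclei count of sample wells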). The following applies: exon1htt(103Q)mCFP cell line, aggregate imaging, at 2 µM; inhibition of aggregation: stronger effect = higher value; nuclei count: measured here: cell count, toxicity.
A short description of experiment [3]: inhibitors of E-selectin induction by TNFa, primary screen, imaging, HUVEC, immunofluorescence, MLSMR starter and 10KST1 sets (AID 487;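 active means visually confirmed hit in the image check and inhibition above 20%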;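 on inhibition: signal is fraction of cell area covered by stained E-selectin grains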;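 on nuclei count: 100% = median nuclei count of all wells on the same plate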). The conditions noted are these: HUVEC TNFalpha-induced E-selectin immunofluorescence imaging, at 2 µM; inhibition: stronger effect = higher value; nuclei count: measured here: cell number, toxicity.
Experiment [4] deals with Voltage-gated potassium channel subunit beta-2 (Rattus norvegicus) (UniProt P62483). In words: KvBeta enzyme negative modulators, primary screen, biochemical, NADPH fluorescence (AID 622;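 active means fluorescence slope higher than the sample average by over 3 SD, cut at about -0.22 in these data, passing the limit was not always enough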;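 further: slope of raw intensity against log time taken from 70 to 1610 s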). The following applies: recombinant KvBeta, 4-cyanobenzaldehyde reduction, at 10 µM, stronger effect = higher value.
The target is the same in experiment [5]. In words: KvBeta positive modulators, primary screen, biochemical, NADPH fluorescence (AID 623;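 active means NADPH fluorescence slope more negative than the mean of all samples by about 3 SD, 99.7% confidence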;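 further: fluorescence intensity change per second fitted from 20 to 320 s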). The conditions noted are these: Recombinant KvBeta, NADPH fluorescence decrease slope, 10 min; at 10 µM; stronger effect = lower value.
Experiment [6] has as its target Alpha-2C adrenergic receptor (Homo sapiens) (UniProt P18825). In words: modulators of alpha2C/GIRK thallium flux, primary screen, cell-based, HEK293 alpha2C/GIRK1/2 (AID 624;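 active means fluorescence slope after compound addition differing from the mean of all screened samples at 99.7% confidence, in either direction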;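 further: slope of fluorescence ratio to pre-addition baseline per second over 15 to 24 s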). The following applies: thallium flux BTC fluorescence, at 10 µM, actives lie on both sides.
Experiment [7] is described as follows: inhibitors of Sendai virus-induced IRF3 signaling, primary screen, TLR/RLR signaling modifier project, cell-based, Sendai virus stimulus, luciferase, 10K MLSCN set (AID 602276;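 active means inhibition at or above 50% at 10 µM; inactive means inhibition below 50%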;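 further: firefly luciferase from ISG56 promoter only with Renilla not read in this screen; 0% = Sendai virus plus DMSO and 100% = medium plus DMSO without virus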). The conditions noted are these: HEK293 RL24 IRF3 luciferase reporter, at 10 µM, stronger effect = higher value.
Experiment [8] in a line: inhibitors of poly I:C-induced TLR3 signaling, primary screen, cell-based, poly I:C stimulus, luciferase, 10K MLSCN set (AID 602277). The following applies: HEK293-TLR3 RL24 IRF3 luciferase reporter, at 10 µM, stronger effect = higher value. For orientation: A reporter such as luciferase makes a cellular process visible.

The source made the active and inactive calls.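 How the source made its calls, unless noted: active means inhibition of the reporter signal at or above 50%; inactive means inhibition below 50%.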

Sequence of Voltage-gated potassium channel subunit beta-2 (Rattus norvegicus) (P62483 whole entry, looked up): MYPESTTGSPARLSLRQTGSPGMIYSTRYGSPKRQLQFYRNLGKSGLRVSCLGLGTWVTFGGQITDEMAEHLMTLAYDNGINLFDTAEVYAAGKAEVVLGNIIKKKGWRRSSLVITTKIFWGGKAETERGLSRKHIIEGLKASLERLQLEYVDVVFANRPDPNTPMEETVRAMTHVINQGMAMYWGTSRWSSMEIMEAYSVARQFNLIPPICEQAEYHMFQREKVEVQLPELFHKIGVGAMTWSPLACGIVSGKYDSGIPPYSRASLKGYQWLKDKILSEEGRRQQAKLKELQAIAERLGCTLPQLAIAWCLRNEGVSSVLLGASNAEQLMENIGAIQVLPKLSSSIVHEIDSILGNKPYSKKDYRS
Sequence of Alpha-2C adrenergic receptor (Homo sapiens) (P18825 whole entry, looked up): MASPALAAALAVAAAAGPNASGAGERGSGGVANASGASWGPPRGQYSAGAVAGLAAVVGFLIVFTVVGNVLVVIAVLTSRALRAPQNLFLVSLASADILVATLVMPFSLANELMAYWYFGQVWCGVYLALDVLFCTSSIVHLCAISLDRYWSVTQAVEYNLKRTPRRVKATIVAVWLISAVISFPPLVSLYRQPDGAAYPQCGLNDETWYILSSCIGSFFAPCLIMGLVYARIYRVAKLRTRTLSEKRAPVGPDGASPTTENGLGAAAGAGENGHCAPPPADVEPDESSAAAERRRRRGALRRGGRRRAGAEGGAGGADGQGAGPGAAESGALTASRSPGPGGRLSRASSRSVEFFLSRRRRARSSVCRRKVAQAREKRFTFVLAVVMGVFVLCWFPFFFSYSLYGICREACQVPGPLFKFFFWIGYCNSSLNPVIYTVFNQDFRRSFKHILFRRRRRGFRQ

One may read the inhibition as the change of the read-out against control, counted positive when it falls. On to `Cc1cc(C)n(-c2nc3nonc3nc2-n2nc(C)cc2C)n1`, for which, in experiment [1], the cell count was 797. For the same compound, the inhibition in experiment [1] is -15.2% (inactive); in experiment [3], -20.5% (inactive); in experiment [7], 11.8% (inactive); in experiment [8], 27.1% (inactive). Further, the inhibition of aggregation in experiment [2] was -2.2% (inactive). In addition, the nuclei count in experiment [2] turned out to be 110%; in experiment [3] it was 106%. In addition, the fluorescence slope in experiment [4] was -0.416 (inactive). In experiment [5], the NADPH fluorescence slope was -2e-05 (inactive). Moreover, in experiment [6], the slope is 0.00318 (inactive).
In the case of `CCN(CC)CCCNC(=O)c1nn(-c2ccc(OC)cc2OC)c(=O)c2ccccc12`, in experiment [1], the cell count was determined as 352. Moreover, the inhibition was 5.3% (inactive) in experiment [1], -101% (inactive) in experiment [3], -10.6% (inactive) in experiment [7] and 7.12% (inactive) in experiment [8]. Besides, the inhibition of aggregation in experiment [2] was -6.3% (inactive). Besides, the nuclei count amounted to 106% in experiment [2] and 127% in experiment [3]. Besides, the fluorescence slope in experiment [4] was -0.597 (inactive). Moreover, the NADPH fluorescence slope in experiment [5] is -3.1e-05 (inactive). Besides, in experiment [6], the slope was 0.00476 (inactive).
For `Cc1nnc(SCC(=O)N2CC(=O)Nc3ccccc32)n1-c1ccccc1`, the cell count in experiment [1] came out at 502. Also, the inhibition in experiment [1] was -4.7% (inactive); in experiment [3], -190% (inactive); in experiment [7] it was 19.7% (inactive); in experiment [8], 22.4% (inactive). For the same compound, the inhibition of aggregation in experiment [2] is -14.7% (inactive). The nuclei count in experiment [2] was found to be 102%; in experiment [3] it was 134%. The fluorescence slope in experiment [4] was -0.483 (inactive). In addition, the NADPH fluorescence slope in experiment [5] was -3.9e-05 (inactive). Besides, the slope in experiment [6] was 0.00543 (inactive).
Regarding `COc1ccc2c(CC(=O)Nc3nnc(C4CC4)s3)coc2c1`, the cell count in experiment [1] came out at 286. Further, the inhibition is -15.7% (inactive) in experiment [1], -13.2% (inactive) in experiment [3], 9.99% (inactive) in experiment [7] and 14.7% (inactive) in experiment [8]. Also, the inhibition of aggregation in experiment [2] is 7.5% (inactive). The nuclei count in experiment [2] amounted to 105%; in experiment [3], 111%. Further, in experiment [4], the fluorescence slope is -0.482 (inactive). The NADPH fluorescence slope in experiment [5] was -0.000211 (inactive). Moreover, in experiment [6], the slope is 0.00533 (inactive).
As to `Cc1cccc(-n2ncc3c(NCc4cccnc4)ncnc32)c1`, the cell count in experiment [1] was 670. Moreover, the inhibition in experiment [1] is -21.7% (inactive); in experiment [3], -18.5% (inactive); in experiment [7], -49.1% (inactive); in experiment [8], -205% (inactive). Also, the inhibition of aggregation in experiment [2] was 9.2% (inactive). Besides, the nuclei count in experiment [2] is 101%; in experiment [3] it was 119%. Further, the fluorescence slope in experiment [4] is -0.555 (inactive). Besides, the NADPH fluorescence slope in experiment [5] was -3.3e-05 (inactive). Besides, in experiment [6], the slope is 0.00696 (inactive).
Regarding `Cc1nn(-c2ccc(F)cc2)c2c1cc(C#N)c1nc3ccccc3n12`, the cell count in experiment [1] was found to be 664. In addition, the inhibition in experiment [1] is 9.6% (inactive); in experiment [3], 2.3% (inactive); in experiment [7], 9.91% (inactive); in experiment [8], 23.6% (inactive). For the same compound, in experiment [2], the inhibition of aggregation was 29.9% (inactive). Moreover, the nuclei count in experiment [2] came out at 69.3%; in experiment [3] it was 102%. The fluorescence slope in experiment [4] is -0.000912 (active). Also, the NADPH fluorescence slope in experiment [5] was 1.1e-05 (inactive). Besides, the slope in experiment [6] was 0.00318 (inactive).
On to `CC(=O)Nc1sc2c(c1CN1CCN(c3ccccn3)CC1)CCCC2`, for which the cell count in experiment [1] is 698. Besides, the inhibition in experiment [1] was -14.6% (inactive); in experiment [3], 54.3% (active); in experiment [7], 6.55% (inactive); in experiment [8], 12.4% (inactive). For the same compound, the inhibition of aggregation in experiment [2] is 5.2% (inactive). The nuclei count in experiment [2] was 95.6%; in experiment [3] it was 95.3%. For the same compound, the fluorescence slope in experiment [4] was -0.517 (inactive). Also, the NADPH fluorescence slope in experiment [5] was -3.7e-05 (inactive). Further, the slope in experiment [6] is 0.00435 (inactive).
As to `CCC1CCCCN1C(=O)CSc1nnc(-c2ccc(OC)cc2)o1` (centres undefined), in experiment [1], the cell count amounted to 599. Also, the inhibition in experiment [1] was -4.4% (inactive); in experiment [3], -27.4% (inactive); in experiment [7], -5.53% (inactive); in experiment [8], -21.5% (inactive). In experiment [2], the inhibition of aggregation is 20.5% (inactive). Moreover, the nuclei count in experiment [2] was determined as 96.8%; in experiment [3], 113%. Moreover, the fluorescence slope in experiment [4] is -0.539 (inactive). The NADPH fluorescence slope in experiment [5] is 3e-05 (inactive). Moreover, the slope in experiment [6] was 0.0067 (inactive).
Regarding `C=Cn1nc(C)c2ccccc2c1=O`, the cell count in experiment [1] turned out to be 655. Besides, the inhibition in experiment [1] is -2.6% (inactive); in experiment [3], -27.2% (inactive); in experiment [7], 3.73% (inactive); in experiment [8] it was 1.18% (inactive). Also, in experiment [2], the inhibition of aggregation is 16.4% (inactive). For the same compound, the values for the nuclei count in experiment [2] and in experiment [3] were 114% and 137%, respectively. Besides, in experiment [4], the fluorescence slope was -0.344 (inactive). Also, the NADPH fluorescence slope in experiment [5] is -2.7e-05 (inactive). The slope in experiment [6] is 0.00755 (inactive).
In the case of `Cc1cccc2cc(CN(CC3CCCO3)C(=O)c3cnccn3)c(=O)[nH]c12` (centres undefined), in experiment [1], the cell count came out at 257. Moreover, the inhibition in experiment [1] is 18.6% (inactive); in experiment [3], -41% (inactive); in experiment [7], 8.77% (inactive); in experiment [8], 32.1% (inactive). Besides, in experiment [2], the inhibition of aggregation is 5.3% (inactive). In addition, the nuclei count in experiment [2] is 45.1%; in experiment [3], 113%. In experiment [4], the fluorescence slope was -0.401 (inactive). The NADPH fluorescence slope in experiment [5] was -9.9e-06 (inactive). Further, the slope in experiment [6] is 0.00355 (inactive).
As for `CCCNC(=O)c1ccccc1NC(=O)CN(c1ccccc1OCC)S(C)(=O)=O`, the cell count in experiment [1] is 654. In addition, the inhibition in experiment [1] is -8.2% (inactive); in experiment [3], -142% (inactive); in experiment [7], -1.76% (inactive); in experiment [8] it was 20.9% (inactive). Moreover, the inhibition of aggregation in experiment [2] was -11% (inactive). The figures for the nuclei count in experiment [2] and in experiment [3] were 105% and 102%, respectively. Also, in experiment [4], the fluorescence slope is -0.465 (inactive). For the same compound, the NADPH fluorescence slope in experiment [5] is -5.5e-06 (inactive). In addition, the slope in experiment [6] was 0.00349 (inactive).
`COc1ccc(S(=O)(=O)NC(C)C(=O)Nc2cccc(C(C)=O)c2)cc1` (centres undefined): in experiment [1], the cell count is 255. Moreover, the inhibition in experiment [1] is 2.4% (inactive); in experiment [3], -2.9% (inactive); in experiment [7], 14.3% (inactive); in experiment [8], 15.3% (inactive). The inhibition of aggregation in experiment [2] was 14.5% (inactive). Moreover, the nuclei count in experiment [2] was determined as 97.3%; in experiment [3], 62.6%. Besides, in experiment [4], the fluorescence slope was -0.402 (inactive). Further, in experiment [5], the NADPH fluorescence slope is -2.7e-05 (inactive). Besides, in experiment [6], the slope was 0.00498 (inactive).
As for `CCc1ccc(CCC(=O)Nc2ccc(C)c(C)c2)o1`, in experiment [1], the cell count was determined as 255. Besides, the inhibition in experiment [1] is 5.2% (inactive); in experiment [3], -34.3% (inactive); in experiment [7], -22.6% (inactive); in experiment [8], -50% (inactive). The inhibition of aggregation in experiment [2] is -4.6% (inactive). Moreover, the nuclei count in experiment [2] was 80.2%; in experiment [3], 99.6%. Moreover, the fluorescence slope in experiment [4] is -0.4 (inactive). In addition, in experiment [5], the NADPH fluorescence slope is -5.2e-05 (inactive). In experiment [6], the slope is 0.006 (inactive).
`N#CC1=C(SCC(=O)NC23CC4CC(CC(C4)C2)C3)NC(=O)C(C#N)C12CCCCC2` (centres undefined): the cell count in experiment [1] was determined as 755. Moreover, the inhibition in experiment [1] is -9.3% (inactive); in experiment [3], -142% (inactive); in experiment [7], 16.3% (inactive); in experiment [8], -22.7% (inactive). Further, the inhibition of aggregation in experiment [2] was 16.9% (inactive). Also, the nuclei count in experiment [2] was 100%; in experiment [3], 123%. The fluorescence slope in experiment [4] was -0.519 (inactive). The NADPH fluorescence slope in experiment [5] was -6.2e-05 (inactive). In addition, in experiment [6], the slope was 0.00603 (inactive).
